# Where “and” joins values, the source holds several entries; their conditions need not be identical. Identical values can stand only once. Calls of active or inactive are those of the source. Rule for the calls: active = hit-call score of the fitted dose curve at least 0.9, where 1 is the maximum; inactive = score below 0.9.
# Read-out: CD40, CD40 (gene 958)
# Experiment: BSK_SAg_CD40: BioMAP Diversity Plus: SAg Assay for CD40 Biomarker Activity (AID 2283088)
# Settings: primary human HUVEC with PBMC; actives raise or lower the signal
# Protocol: BSK_SAg is a cell-based, multiplexed-readout assay that uses umbilical vein endothelium and peripheral blood mononuclear cells, a human vascular primary cell co-culture, with measurements taken at 24 hours after chemical dosing in a 96-well plate.BSK_SAg_CD40 is one of 10 assay component(s) measured or calculated from the BSK_SAg assay. It is designed to make measurements of enzyme-linked immunosorbent assay, a form of binding reporter, as detected with fluorescence intensity signals by Enzyme-linked immunosorbent assay technology.Data from the assay component BSK_SAg_CD40 was analyzed into 1 assay endpoint. This assay endpoint, BSK_SAg_CD40, was analyzed with bidirectional fitting relative to DMSO as the negative control and baseline of activity. Using a type of binding reporter, gain or loss-of-signal activity can be used to understand changes in the signaling as they relate to the gene CD40. Furthermore, this assay endpoint can be referred to as a primary readout, because this assay has produced multiple assay endpoints where this one serves a signaling function. To generalize the intended target to other relatable targets, this assay endpoint is annotated to the cytokine intended target family, where the subfamily is inflammatory factor.
# The levels of cell surface (or secreted, indicated by the prefix "s") biomarker endpoints were measured by ELISA. Overt cytotoxicity to cells in confluent adherent cultures (all systems other than the BT system) was assessed by measuring total protein levels using sulforhodamine B (SRB) staining in parallel cultures at the time of biomarker measurements, indicated as SRB endpoints. For proliferation assays for adherent cell types, individual cell types are cultured at sub-confluence and relative cell numbers quantified by SRB staining at time points optimized for each system (48 h: 3C and CASM3C systems; 72 h: BT and HDF3CGF systems; 96 h: SAg system). SRB was performed by staining cells with 0.1% SRB after fixation with 10% TCA and reading wells at 560 nm.Viability and proliferation of PBMC (T cells) was quantified by Alamar Blue reduction for the SAg and BT systems. For PBMC viability (referred to as PBMC Cytotoxicity within the assay endpoint names), cells were plated (75,000/well in a 96-well plate) and then chemical samples added for 1 h before addition of activators, SEB and TSST-1 (20 ng/mL final concentration each). Cells were incubated for 90 h. Then, Alamar Blue (20 uL/well) (Invitrogen, Cat DAL1100) was added for 6 h, and the plates were read with a fluorescence microplate reader at 546/580 nm (excitation/emission). For PBMC proliferation, cells were plated and activated as above but incubated for only 16 h prior to addition of Alamar Blue. Plates were read after 6 h.
SMILES,outcome,AC50
CC(C)CCCCCOC(=O)CS,inactive,–
CCOC(=O)/C=C\C(=O)OCC,inactive,–
CC1(C)CC(O)CC(C)(C)N1[O],inactive,–
CCc1cccc(C)c1N(C(=O)CS(=O)(=O)O)C(C)COC (stereo not given),inactive,–
Nc1ccc(C(=O)O)cc1,inactive,–
CCCCCCCCCCCC(=O)N(C)CC(=O)O,inactive,–
c1ccc2c(c1)[nH]c1ccccc12,inactive,–
Oc1ccc(/C=C/c2cc(O)cc(O)c2)cc1,inactive,–
C=CC(=O)NCOCCCC,inactive,–
Cc1c(O)cccc1O,inactive,–
Oc1c(Cl)cc(Cl)c(Cl)c1Cl,–,20 µM (active)
Nc1nc(N)nc(-c2ccccc2)n1,inactive,–
CC/C=C\CCOC(=O)c1ccccc1O,–,33.6 µM (active)
O=C1CCCCCCCCCCC1,inactive,–
CC(C)[N+](C)(CCOC(=O)C1c2ccccc2Oc2ccccc21)C(C)C,inactive,–
Nc1cccc(N)n1,inactive,–
CCCCCC1=CCCC1=O,inactive,–
Clc1cc(Cl)c(Cl)c(Cl)c1Cl,inactive,–
CC(C)C(=O)OCCc1ccccc1,inactive,–
C=CC(=O)OCC(C)OCC(C)OCC(C)OC(=O)C=C (stereo not given),–,8.77 µM (active)

SMILES,outcome,AC50
CC/C=C\C/C=C\C/C=C\CCCCCCCC(=O)OC,–,14.8 µM (active)
Oc1ccccc1Cc1ccccc1O,inactive,–
CC=C(C)C(C)=O,inactive,–
O=C1CCCCCCCCCCCN1,inactive,–
COC(OC)(C(=O)c1ccccc1)c1ccccc1,inactive,–
CC=C(C)C=CC=C(C)C,–,6.97 µM (active)
CCOC(=O)C1=NOC(c2ccccc2)(c2ccccc2)C1,inactive,–
C=C(C)C(=O)OCCCCCCCCCCCC,inactive,–
CCNc1nc(NC(C)(C)C)nc(OC)n1,inactive,–
CCC1(C)C(=O)N(Cl)C(=O)N1Cl (stereo not given),inactive,–
c1ccc2sc(SSN3CCOCC3)nc2c1,inactive,–
Fc1ccc(Br)cc1,inactive,–
CCOC(=O)C1=NN(c2ccc(Cl)cc2Cl)C(C)(C(=O)OCC)C1 (stereo not given),inactive,–
CCCCCCCCCCCC(C)=O,–,30 µM (active)
CCCCCCCO,inactive,–
CC(c1cc(C(C)(C)C)cc(C(C)(C)C)c1O)c1cc(C(C)(C)C)cc(C(C)(C)C)c1O,inactive,–
CCCCCCOC(=O)CCCCC(=O)OCCCCCC,inactive,–
c1ccc(Nc2cccc3ccccc23)cc1,–,28.9 µM (active) and 26.5 µM (active)
CCCCCCCCC(CO)CCCCCC (stereo not given),inactive,–
C1CNCCN1,inactive,–

# From PubChem BioAssay (EPA / NIEHS)
